Data taken from PubChem BioAssay (Tox21).
Values without a mark were called inactive. Active and inactive are the calls of the source. Calls follow the shape of the dose curve; as a rule, active = well fitted curve in the direction sought with a large enough effect in the repeat runs; inconclusive = weak or mixed curves; inactive = flat fitted curve, though single readings scatter.

Experiment: qHTS assay to test for compound auto fluorescence at 535 nm (green) in HEK293 cell free culture (AID 720682)
Conditions: cell-free medium, green autofluorescence 485/535 nm; series mostly up to 91.3 µM; activity change: at the top concentration
From the text: U.S. Tox21 Program National Center for Advancing Translational Sciences [NCATS] NIH Chemical Genomics Center [NCGC] U.S. Environmental Protection Agency [EPA] National Institutes of Environmental Health Sciences [NIEHS] National Toxicology Program [NTP] U.S. Food and Drug Administration [FDA] Tox21 Assay Overview: Compound auto fluorescence often interferes with screening of the compound library against various biological targets and signaling pathways. Some of these compounds may have fluorophoric properties. Such properties may interfere with the assay outputs resulting in false positives and/or negatives. To decrease such complications and ensure the compound activities are relevant in terms of biological response, the Tox21 10K compound library was screened for auto fluorescence. From the fluorophores used as reporter signals in our screening assays, the auto fluorescence equivalencies of compounds against three fluorophores have been evaluated: Triamterene, Fluorescein and Rose Bengal sodium for blue, green and red fluorescence, respectively. The fluorescence intensities were measured using Excitation/Emission wavelengths at 405/460nm, 485/535nm and 540/590nm for blue, green and red labels, respectively. This assay includes the green fluorescence data.
Tox21 Assay Protocol Summary: 5 uL of culture medium (DMEM containing 10% FBS) per well was dispensed into black wall/clear bottom 1536-well plates using a Multidrop Combi Dispenser (ThermoFisher Scientific, Waltham, MA). After 23 nL compound or DMSO vehicle was transferred into assay plate by a pintool work station (Kalypsys, San Diego, CA), fluorescence intensities in the assay plates were measured by an Envision (PerkinElmer, Shelton, CT) plate reader using three labels for measuring blue, green and red fluorescence at […] 460, 535 and 590nm respectively.
% is scaled to controls: 0 for no effect and ±100 for the full control effect; potency is read from the fitted curve at half-maximal effect; tags tell the direction and shape of the fitted curve or compound fluorescence and quenching.

Structure (SMILES)	activity change	Potency
CC(C(=O)O)c1ccc2c(c1)[nH]c1ccc(Cl)cc12 (stereo not given)	-0.0106% [at 46 µM, stronger effect = higher value]	–
CCOC(=O)NNc1ccc(N(CC)CC(C)O)nn1 (stereo not given)	0.125% [at 46 µM, stronger effect = higher value]	–
CC(=O)[C@H]1CC[C@H]2[C@@H]3CCC4=CC(=O)CC[C@]4(C)[C@H]3CC[C@]12C	–	inactive
O=C(Oc1ccccc1)Oc1ccccc1	0.108%	–
CC(C)CCOC(=O)/C=C/c1ccccc1	-0.0004%	–
CC(C)(C)C1CCC(=O)CC1	-0.0136%	–
OC1CCCc2ccccc21 (stereo not given)	0.0006%	–
C#C[C@]1(O)CC[C@H]2[C@@H]3[C@H](C)CC4=C(CCC(=O)C4)[C@H]3CC[C@@]21C	0.0183% [at 46 µM, stronger effect = higher value]	–
O=c1[nH]c2ccccc2n1CCCN1CCN(C(c2ccccc2)c2ccccc2)CC1	0.0096% [at 46 µM, stronger effect = higher value]	–
CC(C)Cn1cnc2c(N)nc3ccccc3c21	-0.0419% [at 46 µM, stronger effect = higher value]	–
CCCCCCCCCCCCOCCOCCOCCOCCOCCOCCOCCOCCOCCO	-0.0124% [at 46 µM, stronger effect = higher value]	–
[Cl][Pt-2]([Cl])([Cl])[Cl]	-0.0454%	–
OC1CCC(C2CCCCC2)CC1 (stereo not given)	0.112%	–
CCCCNS(=O)(=O)c1ccc(C)cc1	0.0025%	–
CNc1ccc([N+](=O)[O-])cc1	-0.111%	–
O=C1NC(=O)[C@@H]2CC=CC[C@H]12	0.06%	–
CCCC[P+](C)(CCCC)CCCC	0.0353% [at 95.7 µM, stronger effect = higher value]	–
CCN(CC)C(=O)c1cc(S(=O)(=O)Cc2ccccc2)c(N2CCC(c3ccccc3)CC2)cc1N(CC)CCN(C)C	–	inactive
NC[C@H]1O[C@H](O[C@H]2[C@H](O[C@@H]3O[C@H](CO)[C@@H](O)[C@H]3O)C(O)[C@H](N)C[C@@H]2N)[C@H](N)[C@@H](O)[C@@H]1O (stereo not given in full)	-0.144% [at 18.6 µM, stronger effect = higher value]	–
O=S(=O)(O)c1ccc(Nc2nc(Nc3ccc(/C=C/c4ccc(Nc5nc(Nc6ccc(S(=O)(=O)O)cc6)nc(N(CCO)CCO)n5)cc4S(=O)(=O)O)c(S(=O)(=O)O)c3)nc(N(CCO)CCO)n2)cc1	-0.088%	–

Structure (SMILES)	activity change	Potency
CN1CCCCC1CCN1c2ccccc2Sc2ccc(S(C)=O)cc21 (stereo not given)	–	inactive
Cc1ccc(C(C)C)cc2c(C)ccc1-2	0.0488% [at 46 µM, stronger effect = higher value]	–
O=C1OC2(c3ccc(O)cc3Oc3cc(O)ccc32)c2ccc(N=C=S)cc21	–	39.8 µM [fluorescent] (active)
CCCCCC(C)OC(=O)COc1ccc(Cl)c2cccnc12 (stereo not given)	-0.0264%	–
O=S(=O)(O)c1ccc(N=Nc2c(O)ccc3ccccc23)cc1	-0.736%	–
CCCCCCCCCCOC(=O)c1ccccc1C(=O)OCCCCCCCC	0.0482%	–
CCC(C)(CCC(C)C)C(=O)[O][Sn]([CH3])([CH3])[O]C(=O)C(C)(CC)CCC(C)C (stereo not given)	0.0597%	–
S=c1nccc[nH]1	-0.0106%	–
CCC(CC)C(C)CCOC(C)=O (stereo not given)	-0.0475%	–
CCCCCCCCCCCCCCCC[N+](C)(C)CC	–	inactive
Cc1ccc(O)c(N)c1	0.0013%	–
Nc1ccc(C(=O)O)c(O)c1	0.0192% [at 46 µM, stronger effect = higher value]	–
COc1cc(/C=C/c2ccccc2)oc(=O)c1	0.0198% [at 95.7 µM, stronger effect = higher value]	–
COc1cccc2c1C(=O)c1c(O)c3c(c(O)c1C2=O)C[C@@](O)(C(C)=O)C[C@@H]3O[C@H]1C[C@H](N)[C@H](O)[C@H](C)O1	4.33% [at 46 µM, stronger effect = higher value]	–
CN1CCN2c3ccccc3Cc3ccccc3C2C1 (stereo not given)	-0.0076% [at 46 µM, stronger effect = higher value]	–
CC(C)OC(=O)C(O)(CC(=O)O)CC(=O)O	-0.0106%	–
[Cu+]	0.0072%	–
Cc1ccc(C(=O)O)cc1	-0.103% [at 95.7 µM, stronger effect = higher value]	–
CCO[Si](OCC)(OCC)OCC	0.0043% [at 95.7 µM, stronger effect = higher value]	–
CCOc1ccc2ccccc2c1C(=O)N[C@@H]1C(=O)N2[C@@H]1SC(C)(C)[C@@H]2C(=O)O	0.0527% [at 18.6 µM, stronger effect = higher value]	–
